Screening results: PubChem BioAssay, National Center for Advancing Translational Sciences (NCATS)
Rows were chosen to be rich in hits. Some 12% of all compounds tested hit in one or more screens of this group.
PI5P4Ka inh – inhibitors of human PI5P4K alpha; 330,000 tested, 1.2% active; P48426; max response, %; PI5P4Kalpha enzyme, ADP-Glo luminescence, 60 min; active compounds read low; active = max response of -50% or lower; inconclusive = between -30% and -50%; inactive = -30% or higher; also: value at the top dose of about 77 µM; % is scaled to controls: 0 for no effect and ±100 for the full control effect
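Reactions run in 0.038 M HEPES pH 7.4, 0.28 mM EGTA, 0.1% CHAPS and 5% DMSO, with PI5P4Kalpha, substrate, compound and 5 microM ATP final, one hour at room temperature. Readout is ADP-Glo luminescence.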
JMJD2A Tudor inh – blocks the human JMJD2A Tudor domain; O75164; AlphaScreen JMJD2A-Tudor / H3K4me3 peptide binding; Potency, µM (highest dose often 114 µM), for inactives: at the top dose activity change, negative = inhibition, hits mostly inhibitors; 390,000 tested, 4.4% active; also: potency is read from the fitted curve at half-maximal effect; % is scaled to controls: 0 for no effect and ±100 for the full control effect; nearly all actives have a fitted effect of over 50% in size
HP1b chromo inh – inhibitors of HP1-beta chromodomain binding to methylated histone tails | Potency, µM (series often up to 114 µM), inactives show at the top dose activity change, negative = inhibition, most hits filed as inhibitors | 390,000 tested, 0.56% active | P83916 | AID 540317 | AlphaScreen HP1-beta / biotin-H3K9me3 peptide binding; also: potency is read from the fitted curve at half-maximal effect; nearly all actives have a fitted effect of over 70% in size
Target sequence (P83916 whole entry, looked up): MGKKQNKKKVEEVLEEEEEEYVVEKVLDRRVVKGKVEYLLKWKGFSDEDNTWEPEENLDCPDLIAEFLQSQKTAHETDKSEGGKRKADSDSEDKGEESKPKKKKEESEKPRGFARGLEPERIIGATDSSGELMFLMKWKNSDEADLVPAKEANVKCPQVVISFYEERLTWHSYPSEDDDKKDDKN
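Compound inhibition of the preformed complex between 50 nM HP1-beta and 50 nM biotinylated H3K9me3 peptide was read by AlphaScreen. Buffer was PBS pH 7.4 with 0.01% Tween-20. Incubations ran 30 min at room temperature, with 10 ug/mL donor/acceptor beads.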
PLK1 PBD inh – blocks phosphopeptide binding to human PLK1 polo-box domain; 360,000 tested, 2.8% active; Potency, µM, for the others: max response, negative = inhibition, actives largely listed as inhibitors; Plk1 PBD binding of FITC phosphopeptide, fluorescence polarization; AID 720504; P53350; also: potency is read from the fitted curve at half-maximal effect; series mostly up to about 57 µM; % is scaled to controls: 0 for no effect and ±100 for the full control effect; nearly all actives have a fitted effect of over 65% in size
BAZ2B inh – BAZ2B (human) inhibition; Q9UIF8; AlphaScreen BAZ2B-H3K14Ac peptide displacement; Potency, µM (series often up to 114 µM), for the others: top-dose activity change, negative = inhibition, usual class: inhibitors; 360,000 tested, 4.4% active; AID 504333; also: potency is read from the fitted curve at half-maximal effect; % is scaled to controls: 0 for no effect and ±100 for the full control effect; nearly all actives have a fitted effect of over 60% in size
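BAZ2B (50 nM) with biotin-H3(5-23)K14Ac peptide (50 nM) in PBS pH 7.4, 0.01% Tween-20, preformed 30 min, then compound 30 min at room temperature; top concentration 110uM. AlphaScreen streptavidin donor/nickel chelate acceptor beads (10 ug/mL final), 20 min dark, signal read.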
G9a block – inhibitors of human histone lysine methyltransferase G9a; G9a H3K9 monomethylation, AlphaScreen, 2 h; Potency, µM (doses to about 102 µM), without a hit: top-dose activity, negative = inhibition, most hits filed as inhibitors; 350,000 tested, 8.8% active; Q96KQ7; also: potency is read from the fitted curve at half-maximal effect; % is scaled to controls: 0 for no effect and ±100 for the full control effect; nearly all actives have a fitted effect of over 75% in size
Target sequence (Q96KQ7 913-1193 limits assumed): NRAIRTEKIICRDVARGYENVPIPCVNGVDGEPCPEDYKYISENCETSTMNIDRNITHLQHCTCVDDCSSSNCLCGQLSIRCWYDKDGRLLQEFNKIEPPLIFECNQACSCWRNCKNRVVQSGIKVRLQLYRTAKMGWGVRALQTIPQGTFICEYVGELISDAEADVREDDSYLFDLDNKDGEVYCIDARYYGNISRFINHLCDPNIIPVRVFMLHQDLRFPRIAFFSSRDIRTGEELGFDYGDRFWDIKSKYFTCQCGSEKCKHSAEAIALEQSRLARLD
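Step 1: enzyme (final 20 nM) with compound, 15 min RT. Step 2: substrate peptide 500 nM and SAM 20 uM, 2 h RT. Step 3: anti-H3K9me1 antibody and AlphaScreen beads, 10 min, then plate read.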
Active calls of the source: *; ? = inconclusive; · = not tested or not shown; [ ] = remark or other dose. Unless noted, calls follow the shape of the dose curve; as a rule, active = well fitted curve in the direction sought with a large enough effect; inconclusive = small, poorly fitted or top-dose-only effect, or another doubt; inactive = no such curve, though single readings can be large; an effect the other way counts as inactive or inconclusive.

SMILES | PI5P4Ka inh | JMJD2A Tudor inh | HP1b chromo inh | PLK1 PBD inh | BAZ2B inh | G9a block
C/C(=N\O)C(=O)NCc1ccncc1 | 1.2 | -6.8%[11.4 µM] | 46.9% | -14.8% | 2.6% | 23.3%[12.7 µM]
COc1cc2c(cc1OC)C(c1ccccc1O)N(C1CC(=O)N(c3ccccc3)C1=O)CC2 (stereo not drawn) | · | -9.6% | 15.6% | -1.8% | -29.1% | 8.91µM*
COc1ccccc1C(=O)Nc1cc2c(cc1N1CCCCC1)n(C)c(=O)n2C | · | ? | -23.0% | · | ? | -32.1%[59 µM]
CN1CCN(c2ccc(NC(=O)Cc3ccccc3)cc2)CC1 | -1.5 | -13.3% | 1.1% | -1.8% | -2.3% | -29.7%[12.7 µM]
O=C(CSc1nc(-c2ccc(F)cc2)nc2c1Cc1ccccc1O2)Nc1ccc(C(=O)O)cc1 | -28.3 | 10µM* | ? | 15µM* | 7.94µM* | ?
COc1ccc(NC2=CC(c3ccc(OC)cc3)N(c3ccc(OC)cc3)C2=O)cc1 (stereo not drawn) | 0.8 | ? | 1.8% | 23.8µM* | ? | ?
O=C(O)CCCNS(=O)(=O)c1ccc(NCc2ccccc2)c(C(=O)O)c1 | -0.7 | -9.0% | 40.0% | -5.6% | -36.2% | 22.4µM*
CCCCN(C(=O)c1ccc2c(c1)OCCO2)c1c(N)n(CC(C)C)c(=O)[nH]c1=O | 0.4 | 0.0% | 38.5% | -2.9% | -4.1% | 44.7µM*
O=C(C1CC(=O)N(c2ccccc2F)C1)N1CCOCC1 (stereo not drawn) | -2.4 | 5.2% | 38.5% | 2.6% | · | ·
CC1CCCN(C(=O)C2CCN(CCCc3ccccc3)CC2)C1 (stereo not drawn) | 8.0 | 3.55µM* | ? | -0.3% | ? | 15.8µM*
CC(C)(C)C(=O)Nc1ccc(S(=O)(=O)N2CCC(c3nc4ccccc4[nH]3)CC2)cc1 | -13.5 | 2.8% | 13.1% | -7.0% | -5.0% | -26.5%
CCOC(=O)C(Cc1ccc(NC(=O)/C(=C/c2ccc(OC(C)=O)cc2)NC(C)=O)cc1)N1C(=O)c2ccccc2C1=O (stereo not drawn) | -4.2 | 89.1µM* | -19.1% | 26.7µM* | 5.2% | -36.0%[59 µM]
Cc1ccc(OCCSc2nc3ccccc3n2CC(=O)N2CCOCC2)c(C)c1 | · | -20.2% | 28.4% | · | ? | -39.5%[59 µM]
Cc1ccc(NC(=O)CSCC(=O)N(C)CCOc2ccc(Cl)cc2)cc1 | -6.9 | -20.3% | 51.0% | -7.6% | 6.3% | -24.6%
COc1ccc(CN2C(=O)c3ccccc3C2c2nnnn2-c2ccc3c(c2)OCCO3)cc1 (stereo not drawn) | 2.2 | · | · | -8.4% | · | ·
Cc1cc(OCC(=O)N2CCCC2)cc(C)c1Cl | 13.5 | 12.9% | 39.2% | -3.0% | 12.4% | 1.26µM*
O=C(Nc1ccc2c(c1)OC1(CCCC1)O2)C1CC1 | · | ? | ? | 26.7µM* | -9.1% | ?
Cn1c2cc(S(C)=O)sc2c2cnn(Cc3cccc(N)c3)c(=O)c21 (stereo not drawn) | · | -23.1% | · | · | · | ·
CCc1ccccc1NC(=O)Cn1nnc(-c2nc(-c3ccc(C)cc3)no2)c1N | · | 0.0% | 23.3% | · | -8.0% | -10.3%[59 µM]
CCc1c(C)sc(NC(=O)C2CCCO2)c1C#N (stereo not drawn) | -16.5 | -25.2%[57.1 µM] | ? | 23.8µM* | -1.6% | 8.91µM*
Cn1c2cc(S(C)(=O)=O)sc2c2cnn(Cc3ccccc3F)c(=O)c21 | · | -0.7% | · | · | · | ·
Cc1ccc(S(=O)(=O)c2cnc(SCC(=O)Nc3cccc(Cl)c3)nc2N)cc1C | · | -21.5% | 0.6% | · | -31.6% | -7.3%[59 µM]
COc1cc(/C=C2/C(=N)N3C(=NC2=O)SN=C3S(C)(=O)=O)ccc1OC(=O)c1ccco1 | -66.3* | ? | 4.6% | ? | ? | ?
O=C(O)COc1ccc(/C=C/c2ccc3cccc([N+](=O)[O-])c3n2)cc1 | -19.6 | ? | ? | -25.4% | 56.2µM* | 28.2µM*
COc1ccc(C(=O)NNC(=O)C(=O)Nc2ccc(C)c(Cl)c2)cc1 | -22.1 | ? | 17.8% | 26.7µM* | -7.5% | 6.7%
